Measurements reported in the supplement of paper PMC13380429.
Structures can show the parent of a compound that is named as a salt.

System: Vero E6 infected with SARS-CoV-2
Test: morphology score (similarity to uninfected cells); higher = more like uninfected cells
Conditions: 24 h

| Compound | morphology score |
| --- | --- |
| CCOc1ccc(Nc2nc(-c3c(C)nc4ccccn34)cs2)cc1 (0.833333 µM) | -0.00134 |
| CCC(=O)O[C@]1(C(=O)CCl)[C@@H](C)C[C@H]2[C@@H]3CCC4=CC(=O)C=C[C@]4(C)[C@@]3(F)[C@@H](O)C[C@@]21C [clobetasol-propionate] (10 µM) | 0.00072 |
| O=[N+]([O-])c1ccc2c(c1)S(=O)(=O)C=C2 [stattic] (0.833333 µM) | 0.148 |
| O=C(NC(=O)c1c(F)cccc1Cl)NC1c2ccccc2-c2ccccc21 (10 µM) | 0.143 |
| CCCc1cc(=O)[nH]c(=S)[nH]1 [propylthiouracil] (10 µM) | 0.00376 |
| CC(C)[C@H]1C(=O)N[C@@H](CCCNC(=N)N)C(=O)NCC(=O)N[C@@H](CC(=O)O)C(=O)N[C@H](Cc2ccccc2)C(=O)N1C [cilengitide] (10 µM) | -0.377 |
| CC(C)=CCC/C(C)=C/CC/C(C)=C/CC[C@]1(C)CCc2cc(O)cc(C)c2O1 [delta-tocotrienol] (10 µM) | 0.0442 |
| Oc1cc2c(cc1O)CN(C(=S)NCCc1ccc(Cl)cc1)CCC2 [capsazepine] (10 µM) | -0.103 |
| Nc1nc(NCCc2ccc(O)cc2)nc2nc(-c3ccco3)nn12 (10 µM) | -0.0969 |
| CCCCN(CCCC)C(=O)CN1C[C@H](c2ccc3c(c2)OCO3)[C@@H](C(=O)O)[C@@H]1c1ccc(OC)cc1 [atrasentan] (10 µM) | 0.0179 |
| CC(=O)Nc1ccc(S(=O)(=O)c2ccc(NC(C)=O)cc2)cc1 [acedapsone] (10 µM) | 0.233 |
| COC(=O)c1ccccc1O [methyl-salicylate] (10 µM) | -0.162 |
| OC(c1ccccc1)(c1ccccc1)C1CCNCC1 [azacyclonol] (10 µM) | -0.109 |
| O=C(CCCCC(=O)Nc1c(I)cc(I)c(C(=O)O)c1I)Nc1c(I)cc(I)c(C(=O)O)c1I [iodipamide] (10 µM) | 0.0415 |
| CCN(CC)S(=O)(=O)c1ccc(C(=O)O)cc1 [etebenecid] (10 µM) | 0.125 |
| Cc1nnc2n1-c1sc(CCC(=O)N3CCOCC3)cc1C(c1ccccc1Cl)=NC2 [apafant] (10 µM) | -0.0825 |
| CN1CC(=O)NC1=N [creatinine] (10 µM) | 0.0578 |
| CC(C)NNC(=O)c1ccncc1 [iproniazid] (10 µM) | 0.0745 |
| CC1(C)CCC(C)(C)c2cc(Cn3cccn3)c(/C=C/c3ccc(C(=O)O)cc3)cc21 [palovarotene] (10 µM) | -0.127 |
| O=C1Nc2ccccc2/C1=C1/Nc2ccccc2C1=O [indirubin] (10 µM) | 0.173 |

| Compound | morphology score |
| --- | --- |
| CCN1CCN(Cc2ccc(Nc3ncc(F)c(-c4cc(F)c5nc(C)n(C(C)C)c5c4)n3)nc2)CC1 [abemaciclib] (10 µM) | 0.0416 |
| CC(C)(C)C1CCc2c(sc(NC(=O)c3ccco3)c2C(=O)O)C1 (stereo not given) (0.833333 µM) | 0.0992 |
| C[C@H](Nc1cc(-c2cnn(C)c2)cc(Nc2cnccn2)n1)c1ccc(F)cc1 (0.833333 µM) | -0.112 |
| CC(C)(C=O)Cc1cc(C(C)(C)C)c(O)c(C(C)(C)C)c1 (10 µM) | 0.0771 |
| CNCCc1cnc[nH]1 [N-alpha-methylhistamine-dihydrochloride] (10 µM) | -0.0409 |
| CCN(c1ccccc1)c1cc(=NC)n(C)c(C)n1 (10 µM) | 0.203 |
| Cc1ccc(C(=O)Nc2ccc(CN3CCN(C)CC3)c(C(F)(F)F)c2)cc1C#Cc1cnc2cccnn12 [ponatinib] (10 µM) | 0.435 |
| Cc1cc2c(OCC(CNC(C)(C)C)OC(=O)c3ccccc3)cccc2[nH]1 (stereo not given) [bopindolol] (10 µM) | 0.12 |
| c1cc(Cc2cnc[nH]2)ccn1 [immethridine] (10 µM) | 0.158 |
| O=C/C=C/c1ccccc1 [cinnamaldehyde] (10 µM) | -0.0291 |
| CSc1ccc2c(c1)N(CCC1CCCCN1C)c1ccccc1S2 (stereo not given) [thioridazine] (0.833333 µM) | 0.304 |
| NC(=O)c1ccccc1O [salicylamide] (10 µM) | -0.114 |
| CC(C)NCC(O)COc1ccc(COCCOC(C)C)cc1 (stereo not given) [bisoprolol] (10 µM) | -0.0255 |
| COc1ccc(-c2cc(C(F)F)nn2-c2ccc(S(N)(=O)=O)cc2)cc1F [deracoxib] (10 µM) | 0.112 |
| NCC(O)c1ccc(O)cc1 (stereo not given) [octopamine] (10 µM) | -0.0363 |
| COc1cc(/C=C2\CCC/C(=C\c3ccc(O)c(OC)c3)C2=O)ccc1O [cyclovalone] (10 µM) | 0.0684 |
| Oc1c(Cl)cc(Cl)cc1Sc1cc(Cl)cc(Cl)c1O [bithionol] (10 µM) | -0.096 |
| C[N+](C)(C)CCOP(=O)(O)OC[C@H](O)CO [choline-alfoscerate] (10 µM) | 0.0475 |
| CC(C)NC(=N)NC(=N)Nc1ccc(Cl)cc1 [proguanil] (10 µM) | -0.0553 |
| Nc1cccc2c1C(=O)N(C1CCC(=O)NC1=O)C2=O (stereo not given) [pomalidomide] (10 µM) | -0.074 |
